What all share (experiment): NCI-60 one-dose screen, 48 h (100 = growth as untreated, 0 = no growth, -100 = all killed)
Test [1] relates to HCT-15 colon. Particulars: 10 µM unless noted.
In test [2] the test system is HT29 colon. Particulars: 10 µM unless noted.
In test [3] the test system is SNB-75 CNS. Particulars: 10 µM unless noted.
Test [4] concerns SNB-19 CNS. Conditions: 10 µM unless noted.
For test [5], the system named is U251 CNS. Conditions: 10 µM unless noted.
Test [6] has as its system PC-3 prostate. Particulars: 10 µM unless noted.
The test system of test [7] is SK-MEL-5 melanoma. Particulars: 10 µM unless noted.
Test [8] concerns UACC-62 melanoma. Particulars: 10 µM unless noted.
The subject of test [9] is LOX IMVI melanoma. Conditions: 10 µM unless noted.
The test system of test [10] is SK-MEL-28 melanoma. Conditions: 10 µM unless noted.
Test [11] has as its system EKVX NSCLC. Conditions: 10 µM unless noted.
Test [12] concerns SN12C renal. Particulars: 10 µM unless noted.
Test [13] deals with UO-31 renal. Conditions: 10 µM unless noted.
Test [14] concerns TK-10 renal. Particulars: 10 µM unless noted.
For test [15], the system named is ACHN renal. Conditions: 10 µM unless noted.
Test [16] has as its system CAKI-1 renal. Conditions: 10 µM.
Test [17] relates to CCRF-CEM leukemia. Conditions: 10 µM unless noted.
In test [18] the test system is MOLT-4 leukemia. Conditions: 10 µM unless noted.
Test [19] concerns A498 renal. Conditions: 10 µM unless noted.

Each structure is given as a SMILES string. The panel holds about 83,000 compounds, 20% with a hit somewhere; the sample as a whole holds those more often.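 Interpretation: 100, growth as untreated; towards 0, rising growth inhibition; 0, no net growth; 0 to -100, cell death. Compounds scoring below 10 were considered active.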 Values without a mark were called inactive. Active and inactive are the calls of the source.

In the case of `COc1ccc(-c2nc3cc(Cl)c(Cl)cc3n2CC(=O)N=Nc2c(O)[nH]c3ccccc23)cc1`, the growth in test [1] is 30.6%; in test [2], 78.9%; in test [3] it was 60%; in [4], 91.3%; in test [5], 71%; in [6] it was 76.1%. Besides, the growth in [7] was 53.6%; in test [8], 68.1%; in test [9] it was 9.62% (active); in test [10], 74.7%; in test [11] it was 72.4%; in [12] it was 38.4%. For the same molecule, the growth in test [13] is 76.9%; in test [14], 95.7%; in test [15], 50.8%; in test [16], 56.5%; in test [17] it was 39.9%; in test [18], 47.4%.
With `Cc1cn(-c2cc(NC(=O)c3cncc(C#Cc4cnc5ccc(O[C@@H]6CCOC6)nn45)c3)cc(C(F)(F)F)c2)cn1`, the growth in test [1] was -31.2% (active); in test [2], -14% (active); in test [3] it was -63.3% (active); in [4], -7.45% (active); in test [5] it was -96.6% (active); in [6], -0.613% (active). The growth in test [7] was -98.4% (active); in test [8], -51.7% (active); in test [9] it was -75.7% (active); in test [10], -46.9% (active); in test [11], -9.97% (active); in test [12], -8.41% (active). Also, the growth is -13.3% (active) in [13]; -19.2% (active) in test [14]; -93.6% (active) in test [15]; 1.07% (active) in test [16]; 0.641% (active) in test [17]; 2.18% (active) in [18].
For `C(=C(\C1=NCCN1)n1cnc2ccccc21)/c1cccc2ccccc12`, the growth in test [1] was 88.2%; in test [2], 95%; in test [3], 78.2%; in test [4] it was 88.8%; in test [5], 94.6%; in test [6], 78.6%. Further, the growth in [7] is 87.3%; in test [8], 88.1%; in test [9], 83.8%; in test [10], 93.8%; in [11] it was 87.2%; in [12], 85.4%. For the same molecule, the growth is 62.2% in test [13]; 90.9% in test [14]; 87.2% in [15]; 68.7% in [16]; 91.1% in [17]; 93.2% in [18].
For `COc1ccc(CCN2C(=O)CSC2=S)cc1OC`, the growth in test [1] is 84%; in test [2] it was 109%; in [3], 112%; in test [4], 99.9%; in [5] it was 99.5%; in test [6], 91.2%. Also, the growth in test [7] was 85.2%; in [8], 97%; in test [9], 56.6%; in test [10], 102%; in test [11], 103%; in [12] it was 93%. Further, the growth in test [13] is 83%; in test [14] it was 55.6%; in [15], 100%; in test [16] it was 84.6%; in test [17], 63%; in [18], 88.7%.
`Cc1cccc(NC(c2cc3cccc4ccc5cccc2c5c43)c2nnnn2C(C)(C)C)c1C` (stereo not drawn): the growth in test [1] was 88.7%; in [2], 82.1%; in [3], 93.7%; in [4] it was 91.1%; in [5], 95.3%; in [6] it was 77.5%. Also, the growth in test [7] is 97.4%; in test [8] it was 62.3%; in test [9] it was 80.2%; in test [10] it was 102%; in test [11] it was 75.2%; in test [12] it was 93%. Also, the growth in test [13] is 66.9%; in test [14] it was 138%; in test [15] it was 90.4%; in test [16], 66.3%; in test [17] it was 95%; in test [18] it was 76%.
As for `COC(=O)c1nc(-c2ccc(C)cc2)oc1S(=O)(=O)N1CCN(c2oc(-c3ccccc3)nc2C#N)CC1`, the growth in [1] was 98.6%; in test [2], 111%; in test [3], 100%; in test [4] it was 94.6%; in [5] it was 99.4%; in [6] it was 99%. In addition, the growth in test [7] is 100%; in test [8], 92%; in test [9], 89.7%; in test [10], 99.6%; in test [11], 106%; in [13], 94%. Also, the growth is 111% in [14]; 100% in [15]; 97.4% in test [16]; 85.8% in [19]; 39.8% in [17].
For `O=C1/C(=C/c2ccc([N+](=O)[O-])cc2)SC(=Nc2ccccc2)N1Nc1ccccc1`, the growth in test [1] was 39.3%; in test [2], 42.3%; in test [3] it was 73.2%; in [4], 60.2%; in test [5], 44.4%; in test [6] it was 62.1%. The growth is 92% in test [7]; 55.8% in test [8]; 19.3% in test [9]; 83% in test [10]; 70.9% in test [11]; 29.5% in test [12]. The growth is 37.1% in test [13]; 89.1% in [14]; 53% in test [15]; 38.6% in test [16]; 24% in test [17]; 3.98% (active) in [18].
Regarding `Nc1nc(-c2cccc([N+](=O)[O-])c2)c(N=Nc2ccccc2[N+](=O)[O-])s1`, the growth in test [1] is 43.8%; in test [2], 80.2%; in test [3], -14.7% (active); in test [4] it was 12.4%; in test [5] it was -79.5% (active); in test [6] it was 46.4%. Besides, the growth in test [7] is 47%; in test [8] it was 66.1%; in [9], 6.53% (active); in [10], 88.4%; in [11], 48.7%; in [12] it was 1.17% (active). The growth in [13] was -36.4% (active); in test [14], -38.6% (active); in [15] it was -72.6% (active); in test [16], -27% (active); in test [17], 46.7%; in [18] it was 62%.

These data come from PubChem BioAssay (NCI).
